Data on 20 compounds can be found in PubChem BioAssay.

The structures appear in SMILES notation. Unmarked numbers belong to inactive results. For some of these results: Entries with a potency or affinity are not part of this list. Calls of active or inactive are those of the source. Unless noted, the rule behind the calls is not given here.

A short description of experiment [1]: antimalarial activity against Dd2 strain (AID 2302;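 active = growth inhibition above 50% at the single 2 µM test dose, taken to imply half-maximal potency below 2 µM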;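 note: 0% = DMSO untreated growth and 100% = chloroquine plus artemisinin killed control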). Particulars: P. falciparum Dd2 in RBCs, LDH growth readout, 72 h; at 2 µM; active compounds read high.
A short description of experiment [2]: human hepatoma cell viability loss – ATP luminescence, cytotoxicity control for P. falciparum antimalarial project, primary screen (AID 2303;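 active = inhibition above 50%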;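 note: 0% = DMSO wells and 100% = digitonin-killed cells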). As to conditions: HepG2 viability, 24-48 h, at 10 µM, active compounds read high.
Experiment [3] deals with L-lactate dehydrogenase (Plasmodium falciparum (isolate CDC / Honduras)) (UniProt Q27743). Kind of experiment: PfLDH activity inhibition – cell lysate, 3D7 strain, counter-screen for P. falciparum growth inhibition project (AID 2304).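 Note: 0% = vehicle and 100% = reference inhibitor.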 As to conditions: P. falciparum 3D7 crude extract, LDH APAD/NBT absorbance; at 2 µM; active compounds read high.
Chain of L-lactate dehydrogenase (Plasmodium falciparum (isolate CDC / Honduras)) (Q27743 whole entry, looked up): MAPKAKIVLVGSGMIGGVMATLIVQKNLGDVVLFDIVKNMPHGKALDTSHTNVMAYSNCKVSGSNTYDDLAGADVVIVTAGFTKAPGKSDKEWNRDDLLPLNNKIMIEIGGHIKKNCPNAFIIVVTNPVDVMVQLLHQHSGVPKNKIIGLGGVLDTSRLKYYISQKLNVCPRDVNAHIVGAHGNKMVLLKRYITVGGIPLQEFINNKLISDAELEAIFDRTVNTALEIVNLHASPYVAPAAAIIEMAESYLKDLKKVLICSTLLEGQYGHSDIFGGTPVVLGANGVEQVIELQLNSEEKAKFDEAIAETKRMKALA
A short description of experiment [4]: inhibition of 3D7 malaria parasite growth – strain 3D7 (AID 2306).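 Note: 0% = DMSO wells and 100% = chloroquine plus artemisinin control wells.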 As to conditions: P. falciparum 3D7 erythrocytic growth, LDH absorbance, 72 h; at 2 µM; active compounds read high.
Experiment [5] concerns the target Calcium-dependent protein kinase 1 (Plasmodium falciparum (isolate 3D7)) (UniProt P62344). Kind of experiment: PfCDPK1 kinase inhibitors, biochemical, TCAMS library (AID 1159585; cut-off not given, nearly all actives have IC50 up to about 0.98 µM;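 note: inhibitors leave more ATP so luminescence rises with inhibition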). Particulars: recombinant PfCDPK1, Kinase-Glo ATP depletion luminescence. Background: Kinase-Glo measures the ATP left after a reaction by luminescence.
Experiment [6] addresses Plasmodium falciparum protein kinase 6 (PK6, PF3D7_1337100) (UniProt Q8IDW1). Description: PfPK6 kinase inhibitors, biochemical, TCAMS library (AID 1159586). As to conditions: recombinant PfPK6, Kinase-Glo ATP depletion luminescence.
Experiment [7] addresses Protein kinase 7 (PK7), Plasmodium falciparum 3D7 (PF3D7_0213400) (UniProt Q7YTF7). Description: inhibition of Plasmodium PK7 catalytic activity – biochemical, TCAMS antimalarial set, Kinase-Glo luminescence (AID 1159587). Particulars: recombinant PfPK7, Kinase-Glo ATP depletion luminescence.
Experiment [8] has as its target Calcium-dependent protein kinase 4 (Plasmodium falciparum (isolate 3D7)) (UniProt Q8IBS5). Kind of experiment: PfCDPK4 kinase inhibitors, biochemical, TCAMS library (AID 1159588; cut-off not given, nearly all actives have IC50 up to about 0.91 µM). Particulars: recombinant PfCDPK4, Kinase-Glo ATP depletion luminescence.

Chain of Calcium-dependent protein kinase 1 (Plasmodium falciparum (isolate 3D7)) (P62344 whole entry, looked up): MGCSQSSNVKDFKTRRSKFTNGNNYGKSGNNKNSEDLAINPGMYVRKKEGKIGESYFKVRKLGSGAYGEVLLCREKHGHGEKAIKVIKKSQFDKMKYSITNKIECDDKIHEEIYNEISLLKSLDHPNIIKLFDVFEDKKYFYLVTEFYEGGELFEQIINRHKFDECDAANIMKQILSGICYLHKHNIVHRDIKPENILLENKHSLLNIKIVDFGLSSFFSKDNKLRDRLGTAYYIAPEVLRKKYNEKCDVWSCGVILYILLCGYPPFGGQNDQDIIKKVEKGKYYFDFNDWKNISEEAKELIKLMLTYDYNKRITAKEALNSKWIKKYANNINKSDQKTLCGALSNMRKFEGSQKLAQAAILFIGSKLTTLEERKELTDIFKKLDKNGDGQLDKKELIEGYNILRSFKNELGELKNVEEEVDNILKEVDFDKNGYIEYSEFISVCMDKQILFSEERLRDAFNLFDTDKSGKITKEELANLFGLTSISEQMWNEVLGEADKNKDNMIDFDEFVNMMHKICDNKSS
Chain of Protein kinase 7 (PK7), Plasmodium falciparum 3D7 (PF3D7_0213400) (Q7YTF7 1-343): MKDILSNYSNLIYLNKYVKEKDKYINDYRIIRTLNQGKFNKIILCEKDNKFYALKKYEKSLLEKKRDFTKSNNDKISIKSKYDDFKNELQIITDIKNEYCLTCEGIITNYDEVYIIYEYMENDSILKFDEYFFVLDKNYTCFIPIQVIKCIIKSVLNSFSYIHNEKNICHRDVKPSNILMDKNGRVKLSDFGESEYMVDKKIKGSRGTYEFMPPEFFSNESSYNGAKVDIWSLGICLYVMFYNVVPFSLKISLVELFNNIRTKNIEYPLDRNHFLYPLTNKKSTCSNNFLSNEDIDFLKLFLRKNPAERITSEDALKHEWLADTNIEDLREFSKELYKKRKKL
Chain of Calcium-dependent protein kinase 4 (Plasmodium falciparum (isolate 3D7)) (Q8IBS5 whole entry, looked up): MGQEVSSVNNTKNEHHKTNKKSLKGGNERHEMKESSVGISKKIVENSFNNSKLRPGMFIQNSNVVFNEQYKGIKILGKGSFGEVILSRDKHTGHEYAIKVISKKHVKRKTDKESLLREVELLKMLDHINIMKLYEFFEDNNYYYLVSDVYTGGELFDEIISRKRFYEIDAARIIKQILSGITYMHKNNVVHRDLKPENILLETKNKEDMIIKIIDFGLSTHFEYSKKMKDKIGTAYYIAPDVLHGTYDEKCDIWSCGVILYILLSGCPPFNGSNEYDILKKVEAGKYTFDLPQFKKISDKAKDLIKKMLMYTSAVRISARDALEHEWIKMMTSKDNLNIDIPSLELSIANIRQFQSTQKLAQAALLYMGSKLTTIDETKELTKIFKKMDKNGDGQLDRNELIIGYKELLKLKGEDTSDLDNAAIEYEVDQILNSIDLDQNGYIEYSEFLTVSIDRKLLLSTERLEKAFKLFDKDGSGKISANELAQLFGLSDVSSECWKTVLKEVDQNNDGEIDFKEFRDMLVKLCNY
Chain of Plasmodium falciparum protein kinase 6 (PK6, PF3D7_1337100) (Q8IDW1 1-305): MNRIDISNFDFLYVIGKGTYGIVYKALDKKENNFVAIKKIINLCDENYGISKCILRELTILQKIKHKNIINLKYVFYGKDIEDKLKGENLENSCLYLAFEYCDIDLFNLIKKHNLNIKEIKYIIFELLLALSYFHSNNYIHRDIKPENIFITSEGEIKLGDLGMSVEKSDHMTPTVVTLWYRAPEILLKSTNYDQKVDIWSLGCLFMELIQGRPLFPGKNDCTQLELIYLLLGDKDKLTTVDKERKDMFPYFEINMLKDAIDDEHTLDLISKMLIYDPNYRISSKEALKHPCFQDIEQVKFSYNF

The inhibition is the drop in the measured response relative to a control, in per cent. For `CC(C)N1CCC(N(Cc2ccc(-c3ccc(C(F)(F)F)cc3)cc2)C(=O)Cn2c(SCc3cccc(F)c3F)nc(=O)c3ccccc32)CC1`, the figures for the growth inhibition in experiment [1] and in experiment [4] were 75% (active) and 91% (active), respectively. Also, the inhibition in experiment [2] was 74% (active); in experiment [3], -4%. For the same compound, the result in experiment [5], in experiment [6], in experiment [7] and in experiment [8] was inactive.
For the compound `O=C(c1ccc([N+](=O)[O-])o1)N1CCN(c2nc3c(F)cc(F)cc3s2)CC1`, the growth inhibition was 86% (active) in experiment [1] and 93% (active) in experiment [4]. Besides, the figures for the inhibition in experiment [2] and in experiment [3] were -7% and -4%, respectively. Also, the result in experiment [5], in experiment [6], in experiment [7] and in experiment [8] was inactive.
Turning to `CC(C)(C)OC(=O)NCc1ccc(Nc2nnc(-c3ccc(OCC(=O)NC[C@@H]4CC[C@H]5C[C@@H]4C5(C)C)c([N+](=O)[O-])c3)o2)cc1`, the growth inhibition in experiment [1] is 52% (active); in experiment [4], 94% (active). Further, the figures for the inhibition in experiment [2] and in experiment [3] were 29% and -3%, respectively. Also, the outcome in experiment [5], in experiment [6], in experiment [7] and in experiment [8] was inactive.
Take `O=C(NCCNc1ccnc(NCc2ccc(F)cc2)n1)c1cc2ccccc2s1`: the growth inhibition in experiment [1] is 17%; in experiment [4], 99% (active). In addition, the inhibition in experiment [2] is 6%; in experiment [3] it was -5%. Moreover, the outcome in experiment [5], in experiment [6], in experiment [7] and in experiment [8] was inactive.
With `Nc1nccc2ccc(-c3cccc4ncccc34)cc12`, the growth inhibition is 94% (active) in experiment [1] and 98% (active) in experiment [4]. Moreover, the results for the inhibition in experiment [2] and in experiment [3] were 40% and -1%, respectively. Moreover, the result in experiment [5], in experiment [6], in experiment [7] and in experiment [8] was inactive.
In the case of `Cc1ccc(NC(=O)c2ccc(-c3cc4cc(Cl)c(Cl)cc4[nH]3)cc2)cc1OCCN1CCCC1`, the figures for the growth inhibition in experiment [1] and in experiment [4] were 90% (active) and 101% (active), respectively. Further, the results for the inhibition in experiment [2] and in experiment [3] were 7% and -6%, respectively. The result in experiment [5], in experiment [6], in experiment [7] and in experiment [8] was inactive.
As to `COc1ccc(NC(=O)Nc2cccc(-c3cccc(-c4nc5ccccc5[nH]4)c3)c2)cc1`, the growth inhibition in experiment [1] is 41%; in experiment [4], 101% (active). In addition, the inhibition in experiment [2] was 41%; in experiment [3], 3%. For the same compound, the result in experiment [5], in experiment [6], in experiment [7] and in experiment [8] was inactive.
For the compound `COc1ccc2nc(SC(C)C(=O)c3c[nH]c4ccccc34)[nH]c2c1` (stereo not given), the growth inhibition in experiment [1] was 98% (active); in experiment [4], 100% (active). Further, the inhibition is -3% in experiment [2] and 0% in experiment [3]. Moreover, the result in experiment [5], in experiment [6], in experiment [7] and in experiment [8] was inactive.
In the case of `CC(CN(C)C)C(=O)Nc1ccc(-c2ccc(-c3nc4ccc(F)cc4[nH]3)cc2)cc1` (stereo not given), the growth inhibition in experiment [1] is 95% (active); in experiment [4], 101% (active). Further, the inhibition in experiment [2] was 14%; in experiment [3], -2%. The result in experiment [5], in experiment [6], in experiment [7] and in experiment [8] was inactive.
On to `CCOc1ccc(C(C)NC(=O)Cc2ccccc2F)cc1OCC` (stereo not given), for which the growth inhibition in experiment [1] was 44%; in experiment [4], 96% (active). Further, the inhibition in experiment [2] is 15%; in experiment [3], 6%. For the same compound, the result in experiment [5], in experiment [6], in experiment [7] and in experiment [8] was inactive.
Consider `NC(N)=Nc1nc(-c2ccc(NCc3ccc(CNc4cccc(-c5csc(N=C(N)N)n5)c4)cc3)cc2)cs1`, for which the growth inhibition was 99% (active) in experiment [1] and 102% (active) in experiment [4]. The inhibition is 11% in experiment [2] and 0% in experiment [3]. Also, the result in experiment [5], in experiment [6], in experiment [7] and in experiment [8] was inactive.
In the case of `Cc1cc(=O)c(C2CCC(c3ccc(Cl)cc3)CC2)c(C)[nH]1` (stereo not given), the values for the growth inhibition in experiment [1] and in experiment [4] were 70% (active) and 88% (active), respectively. Also, the inhibition in experiment [2] is -13%; in experiment [3], 0%. Further, the outcome in experiment [5], in experiment [6], in experiment [7] and in experiment [8] was inactive.
In the case of `COc1ccc2c(NN=Cc3ccccn3)ccnc2c1`, the values for the growth inhibition in experiment [1] and in experiment [4] were 96% (active) and 102% (active), respectively. Further, the inhibition in experiment [2] was 14%; in experiment [3] it was -2%. Further, the outcome in experiment [5], in experiment [6], in experiment [7] and in experiment [8] was inactive.
As to `COc1ccc2nccc([C@@H](O)CN3CCC(NC(=O)C(c4cc5ccccc5o4)N4CCN(c5ccc(F)cc5)CC4)CC3)c2c1` (stereo not given in full), the growth inhibition in experiment [1] is 98% (active); in experiment [4], 100% (active). Besides, the inhibition in experiment [2] was 15%; in experiment [3], -1%. Further, the outcome in experiment [5], in experiment [6], in experiment [7] and in experiment [8] was inactive.
Turning to `COc1cc2c(cc1O)[C@@H]1[C@H](O)[C@@H](O)C=C3CCN(C2)[C@H]31`, the growth inhibition in experiment [1] is 31%; in experiment [4], 90% (active). Moreover, the inhibition in experiment [2] is 18%; in experiment [3] it was 3%. In addition, the outcome in experiment [5], in experiment [6], in experiment [7] and in experiment [8] was inactive.
Take `COc1cc(Nc2nccc(N3CCC(NC(=O)c4cccc(NC(C)=O)c4)C3)n2)cc(OC)c1OC` (stereo not given): the growth inhibition in experiment [1] is 68% (active); in experiment [4], 98% (active). Moreover, the values for the inhibition in experiment [2] and in experiment [3] were 9% and -6%, respectively. Moreover, the result in experiment [5], in experiment [6], in experiment [7] and in experiment [8] was inactive.
As to `Cc1cccc2[nH]c(-c3cccc(-c4cccc(C(=O)NCCc5cn(C)cn5)c4)c3)nc12`, the growth inhibition in experiment [1] is 78% (active); in experiment [4], 101% (active). The results for the inhibition in experiment [2] and in experiment [3] were 12% and 8%, respectively. Besides, the result in experiment [5], in experiment [6], in experiment [7] and in experiment [8] was inactive.
For `CCC(=O)N(c1ccccc1)C1CCN(CCCC(NC(=O)Nc2cc(C(F)(F)F)cc(C(F)(F)F)c2)c2ccc(Cl)c(Cl)c2)CC1` (stereo not given), the growth inhibition in experiment [1] is 18%; in experiment [4], 99% (active). Further, the inhibition was 29% in experiment [2] and -5% in experiment [3]. Further, the outcome in experiment [5], in experiment [6], in experiment [7] and in experiment [8] was inactive.
On to `O=C(c1ccco1)N1CCN(c2nc(-c3ccc(Cl)cc3)nc3ccccc23)CC1`, for which the growth inhibition in experiment [1] was 91% (active); in experiment [4], 96% (active). For the same compound, the inhibition is 13% in experiment [2] and 5% in experiment [3]. For the same compound, the outcome in experiment [5], in experiment [6], in experiment [7] and in experiment [8] was inactive.
Consider `COc1c(C(=O)NC2CCN(Cc3ccccc3)C2)cnc2ccccc12` (stereo not given), for which the growth inhibition in experiment [1] is 12%; in experiment [4], 86% (active). Besides, the inhibition was 2% in experiment [2] and -4% in experiment [3]. The result in experiment [5], in experiment [6], in experiment [7] and in experiment [8] was inactive.
